Screening data as filed in PubChem BioAssay.
Tgondii IFNg: T. gondii growth inhibition under IFN-gamma. Toxoplasma gondii growth in IFN-gamma-treated host cells; active compounds read low. activity change, negative = inhibition, % (concentration not given with the values). hit rate 3.8% among 69,000. AID 1259416; in the data active means activity change below about -70%, passing the limit was not always enough;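 further: host cells are HeLa cells infected with Toxoplasma gondii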
Active calls of the source: *; ! = a repeat was not active. The full list was thinned out, with hits kept by preference.

Screening Cc1ccc(CC(=O)NC(Cc2cc(=O)[nH]c(C(C)C)n2)c2ccc(F)cc2)cc1 (stereo unspecified) returned Tgondii IFNg 9.
For CCN(CC)CCOC(=O)C(c1ccccc1)C1CCCCC1 (stereo unspecified) the results were Tgondii IFNg -77*!.
Screening COc1ccc2c(c1)N(C[C@H](C)CN(C)C)c1ccccc1S2 returned Tgondii IFNg 29.
For O=C(c1ccoc1)N1CC[C@@H]2[C@H](CO[C@H]2Cc2nnc(C3CC3)o2)C1 the results were Tgondii IFNg -2.
Cc1ccc(CCC(=O)N(C)Cc2cnn(C(C)C)c2)cc1C was read as Tgondii IFNg -5.
`Cc1cccc(NC(=O)Nc2ccc(C)c(Cl)c2)n1` gave Tgondii IFNg -31.
Screening Cc1ccc(-c2nc(CCNC(=O)C(=O)Nc3cc(C)cc(C)c3)cs2)cc1 returned Tgondii IFNg 2.
Screening CNC(=O)c1ccc(-c2nc(CN3CCN(S(=O)(=O)c4ccc(C(C)C)cc4)CC3)c(C)o2)cc1 returned Tgondii IFNg 46.
Screening CSc1ccc(C2c3[nH]c4ccccc4c3CCN2C(=O)c2ccccc2Br)cc1 (stereo unspecified) returned Tgondii IFNg 35.
Screening CCCN1C(=O)CCc2cc(C(=O)N3CCOCC3)ccc21 returned Tgondii IFNg -14.
Screening c1ccc2c(N3CCOCC3)nc(N3CCOCC3)nc2c1 returned Tgondii IFNg -4.
Screening C1CCC(C(CC2CCCCN2)C2CCCCC2)CC1 (stereo unspecified) returned Tgondii IFNg -96*!.
For Cc1cc(-c2ccc(-c3ccn[nH]3)cc2)cnc1-n1cnnc1 the results were Tgondii IFNg -77*.
`COc1ccccc1C(=O)NCCc1sc(-c2ccc(Cl)cc2)nc1C` gave Tgondii IFNg -107*.
For Cc1cccc(S(=O)(=O)N2C[C@H]3C[C@H](C(=O)NC(C)C)[C@@H](C2)O3)c1 the results were Tgondii IFNg 2.
For O=C(Nc1cnn(-c2ncncc2N2CCSCC2)c1)NC1CCCCC1 the results were Tgondii IFNg 18.
For Cc1ccc(N2CC3(CCN(C(=O)c4cccc5cccnc45)C3)CC2=O)cc1 (stereo unspecified) the results were Tgondii IFNg 2.
`CCc1ccc(CN(C)c2nc(-c3ccncc3)nc3c2CNC3)nc1` gave Tgondii IFNg -8.
For Cc1ccc(C)c(NC(=O)c2nnn(Cc3nc(-c4ccc(OC(C)C)cc4)oc3C)c2C)c1 the results were Tgondii IFNg 11.
CC(C)(C)C(=O)C(Cc1c(F)cccc1Cl)C(=O)C(C)(C)C was read as Tgondii IFNg -24.
CN1CCN(c2ncnc3c2cnn3CC(=O)NCCCc2ccccc2)CC1 was read as Tgondii IFNg -18.
For COc1cncc(-c2ccc(O)cc2)c1 the results were Tgondii IFNg -29.
Cc1c(Cl)cccc1NC(=O)CN1CCC2(CC1)N=C(c1ccc(F)cc1)C(=O)N2 was read as Tgondii IFNg 46.
`COc1ccc(-c2cc3c(=O)n(Cc4nc(-c5ccccc5)oc4C)ccn3n2)cc1` gave Tgondii IFNg 46.
For C[C@@H]1CN([C@@H](C)CO)C(=O)c2cccc(NS(C)(=O)=O)c2O[C@@H]1CN(C)Cc1ccc(-c2ccccc2)cc1 the results were Tgondii IFNg -1.
For COCCN1C[C@H]2[C@H](C(=O)Nc3ccccc3)CCS(=O)(=O)[C@H]2C1 the results were Tgondii IFNg -11.
Screening Cn1c2c(ccc1=O)CCN(Cc1nccs1)CC2 returned Tgondii IFNg 8.
`CC(=O)[C@H]1CC[C@H]2[C@@H]3CCC4=CC(=O)CC[C@]4(C)[C@H]3CC[C@]12C` gave Tgondii IFNg -88*.
For Cc1cc(C)n(CC(O)Cn2c3ccc(Cl)cc3c3cc(Cl)ccc32)n1 (stereo unspecified) the results were Tgondii IFNg -36.
For CCN1c2ccc(F)cc2C(=O)NC12CCN(C(=O)c1cccc(OC)c1)CC2 the results were Tgondii IFNg 65.
For Cc1cc(N2CCCN(Cc3ccc(OC(F)F)cc3)CC2)ccn1 the results were Tgondii IFNg -29.
`CC(C)n1ccc(-c2cc(C(=O)N3CCC(N(C)C)CC3)c3ccccn23)n1` gave Tgondii IFNg -47.
For NC(=O)c1[nH]c(C2CCCN(C(=O)COc3ccccc3)C2)nc1-c1ccccc1 (stereo unspecified) the results were Tgondii IFNg -23.
Screening Cc1ccc(Nc2nc(C(=O)NCc3cccnc3)nc3ccccc23)cc1 returned Tgondii IFNg -82*.
`CCOC(=O)c1nn(CCc2ccccc2)c2c1CN(C(=O)c1ccc3cc[nH]c3c1)CC2` gave Tgondii IFNg -13.
Screening CNc1nc(C2CCNC2)nc2c1CCN(C)C2 (stereo unspecified) returned Tgondii IFNg -23.
Screening COc1ccc(S(=O)(=O)Nc2ccc3c(c2)C(=O)N([C@H](C)CO)C[C@H](C)[C@H](CN(C)Cc2ccc(C(F)(F)F)cc2)OCCCC[C@@H](C)O3)cc1 returned Tgondii IFNg 21.
Screening Nc1ccccc1NC(=O)c1ccc(CNc2nccc(-c3cccnc3)n2)cc1 returned Tgondii IFNg -79*!.
Screening CCn1c(-c2cc(NC(=O)c3cccnc3)n[nH]2)cc2cc(OC)ccc21 returned Tgondii IFNg 69.
For CCCc1cc(C(=O)Nc2cnn(Cc3ccc(F)cc3)c2)n[nH]1 the results were Tgondii IFNg -90*.
`CCCCCCCC(=O)Nc1nnc(Sc2ccnc3cc(Cl)ccc23)s1` gave Tgondii IFNg -94*.
`C=CCSC(C)C(=O)Nc1ccc(NC(=O)C(C)(C)C)c(Cl)c1` (stereo unspecified) gave Tgondii IFNg 9.
`Cc1ccc(Nc2nc(C(=O)NC3CCCCC3)nc3ccccc23)cc1` gave Tgondii IFNg -52.
Cc1cccc(Nc2ncnc3ccccc23)c1 was read as Tgondii IFNg -51.
CC(CN(C)C)CN1c2ccccc2Sc2ccccc21 (stereo unspecified) was read as Tgondii IFNg 7.
COC[C@H]1CN(C)C[C@]12CCN(C(=O)c1cc3ccccc3s1)C2 was read as Tgondii IFNg -50.
O=C(Nc1c(C(=O)NCc2ccncc2)[nH]c2ccccc12)c1ccc(Cl)cc1 was read as Tgondii IFNg -34.
CN(C)CCOCc1ncn2c1CN(Cc1ccco1)CC2 was read as Tgondii IFNg 3.
`CCC(=O)N1CCc2c([nH]c3ccccc23)C12C(=O)N(C)c1ccccc12` (stereo unspecified) gave Tgondii IFNg inactive.
Screening O=C(Cc1ccc(OC(F)(F)F)cc1)N1CCc2[nH]cnc2C12CCCC2 returned Tgondii IFNg -80*.
Cc1cc(CN(C)Cc2ccc(-n3cccn3)cc2)n[nH]1 was read as Tgondii IFNg -3.
Screening O=C(N1CCOC(CCCc2ccccc2)C1)C1(Cn2cccn2)CC1 (stereo unspecified) returned Tgondii IFNg -3.
`CNCCCC1c2ccccc2C=Cc2ccccc21` gave Tgondii IFNg -81*!.
Screening Cc1cc(F)ccc1NC(=O)c1c(O)c2ccccc2n(-c2ccccc2)c1=O returned Tgondii IFNg 16.
`CCCC(=O)N1CCc2c([nH]c3ccccc23)C1c1ccc(SC)cc1` (stereo unspecified) gave Tgondii IFNg -24.
Cc1cc(NC(=O)c2nc(-c3cccc(F)c3)n3c2CCCCC3)no1 was read as Tgondii IFNg 236.
